Values joined by “and” are separate entries in the source; they are usually repeats but may differ in a detail not shown here. Equal entries are not always repeated. Records with an inconclusive call do not appear. Active and inactive are the calls of the source. Unless noted, the call rests on the fitted dose curve.
Experiments:
[1] = Primary qHTS for inhibitors of SARS-S pseudo-typed particle cell entry (AID 1479145); details: outcome: dose series up to 57.1 µM unless noted; further: nearly all actives have a fitted effect of over 45% in size; on activity change, negative = inhibition: on the % scale 0 is the no-effect control and ±100 the full control effect
[2] = Primary qHTS for Huh7 cytotoxicity: counterscreen for inhibitors of MERS-S pseudotyped particle cell entry (AID 1479147); details: outcome: dose series up to 57.1 µM unless noted
[3] = Primary qHTS for inhibitors of MERS-S pseudo-typed particle cell entry (AID 1479149); details: outcome: dose series up to 57.1 µM unless noted; further: nearly all actives have a fitted effect of over 60% in size; on activity change, negative = inhibition: on the % scale 0 is the no-effect control and ±100 the full control effect
[4] = Primary qHTS for Vero E6 cytotoxicity: counterscreen for inhibitors of SARS-S pseudo-typed particle cell entry (AID 1479150); details: outcome: dose series up to 57.1 µM unless noted
[5] = Cytotoxicity counterscreen for inhibitors of SARS-CoV-2 cell entry (AID 1645845); details: outcome: dose series up to 57.1 µM unless noted; further: nearly all actives have a fitted effect of over 50% in size
Summary of the method: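 After a 15 min room-temperature ATPLite 1step step, luminescence reflected ATP remaining in HEK293-ACE2 cells exposed to compound for 1 h plus 48 h at 37 C, with percent activity set by cell and no-cell controls.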

[6] = target: Glutathione peroxidase 1 (Homo sapiens) (UniProt P07203); assay: Primary qHTS Assay for Inhibitors of Recombinant Selenoprotein Glutathione Peroxidase 1 (GPX1) (AID 1845191; active means well fitted curve in the direction sought with a large enough effect; an effect the other way counts as inactive or inconclusive; further: nearly all actives have a fitted effect of over 65% in size)
Summary of the method: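 GPX1 10 nM, GR 100 nM, GSH 1 mM, NADPH 0.5 mM, CHP 0.5 mM (final). 30-min cpd preincubation, RT. Ex340/Em450 read t=0, t=15 min.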

[7] = target: Phospholipid hydroperoxide glutathione peroxidase GPX4 (Homo sapiens) (UniProt P36969); assay: Primary qHTS Assay for Inhibitors of Recombinant Selenoprotein Glutathione Peroxidase 4 (GPX4) (AID 1845192; active means well fitted curve in the direction sought with a large enough effect; an effect the other way counts as inactive or inconclusive; further: nearly all actives have a fitted effect of over 65% in size; on activity change, negative = inhibition: on the % scale 0 is the no-effect control and ±100 the full control effect)
Summary of the method: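 qHTS, GR-coupled: GPX4 200 nM + cpd 30 min RT → GSH 1 mM, NADPH 0.5 mM, GR 100 nM → CHP 0.5 mM start; fluor 340/450 at t0 and t15 min; no-enzyme wells as control.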

[8] = target: Peroxisome proliferator-activated receptor delta (Homo sapiens) (UniProt Q03181); assay: qHTS assay for small molecule agonists of peroxisome proliferator-activated receptor delta signaling (AID 588534);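 further: 0% = DMSO basal wells and 100% = positive control agonist at 10 µM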
Summary of the method: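 EC50 and efficacy values derive from Hill fits of a concentration series in a beta-lactamase reporter cell assay. Exposure is 18 hrs at 37 C, with CCF4 fluorescence as the readout.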

[9] = Primary qHTS to identify inhibitors of SARS-CoV-2 cell entry (AID 1645846); details: SARS-CoV-2 pseudovirus cell entry assay, luminescence; activity change, negative = inhibition: at 57.1 µM (top of the series) unless noted; further: nearly all actives have a fitted effect of over 45% in size
Summary of the method: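 Data are normalized to wells receiving SARS-CoV-2-S pseudoparticles and those given bald particles. Entry signal was luciferase luminescence in stable hACE2 Expi293F cells, 48 hr post-infection, after 1 hr compound pretreatment.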

[10] = KB-8-5-11 P-gp reporter qHTS against the NCATS DSHEA and TCM libraries (AID 1919977; active means well fitted curve in the direction sought with a large enough effect; an effect the other way counts as inactive or inconclusive; further: 0% is about no effect)
Summary of the method: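 Cells were seeded, allowed ~4 h to attach, dosed by pin tool (substance titrations), incubated ~72 h at 37C, then lysed with CellTiter-Glo for 30 min at room temperature before luminescence reading.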

[11] = target: Glucocorticoid receptor (Homo sapiens) (UniProt P04150); assay: qHTS assay for small molecule agonists of glucocorticoid receptor signaling (AID 588532; active means well fitted curve in the direction sought with a large enough effect in the signal ratio, with a control signal flat; the % refers to the signal ratio;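 further: 100% = dexamethasone at 0.1 µM and 0% = DMSO only wells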); details: HeLa MMTV-bla, beta-lactamase ratio, agonist, 18 h; stronger effect = higher value; percent of dexamethasone control, DMSO zero
Summary of the method: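 MMTV-bla HeLa, beta-lactamase reporter; medium with 1% charcoal/dextran-stripped FBS; cpds up to 92 uM, 18 h, 37 C; CCF4 readout 460/530 nm; Hill fit → EC50, efficacy vs 0.1 uM dexamethasone = 100%.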

[12] = target: Vitamin D3 receptor (Homo sapiens) (UniProt P11473); assay: qHTS assay for small molecule agonists of vitamin D receptor signaling (AID 588543);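 further: 0% = DMSO basal and 100% = reference agonist control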
Summary of the method: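 qHTS in agonist mode: compound titrations stimulate a VDR-driven β-lactamase reporter in HEK293T cells over 16 h at 37 °C. Response normalized to 50 nM 1α,25-dihydroxyvitamin D3 = 100%, DMSO = 0%; Hill fitting gives EC50 and maximal response.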

[13] = qHTS assay for small molecule agonists of retinoid X receptor alpha signaling (AID 588544); details: HEK293T RXRa-UAS-bla, beta-lactamase reporter, 18 h; 530 nm emission;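 on activation: 0% = DMSO basal wells and 100% = reference agonist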
[14] = target: Retinoic acid receptor RXR-alpha (Homo sapiens) (UniProt P19793); assay: as above
[15] = target: Thyroid hormone receptor beta (Homo sapiens) (UniProt P10828); assay: qHTS assay for small molecule agonists of thyroid hormone receptor beta signaling (AID 588545);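 further: 0% = DMSO only and 100% = 10 nM T3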
Summary of the method: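 Efficacy and EC50 values derive from Hill fits of qHTS titration data, normalized to 10 nM T3 and DMSO-only wells. HEK 293 reporter cells were stimulated for 18 hrs at 37 C, with beta-lactamase activity measured by CCF4 fluorescence.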

[16] = target: Luciferin 4-monooxygenase (Photinus pyralis) (UniProt P08659); assay: Biochemical firefly luciferase enzyme assay for NPC (AID 624030; active means well fitted curve in the direction sought with a large enough effect; an effect the other way counts as inactive or inconclusive;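 further: purified P. pyralis luciferase at 10 nM with luciferin and ATP substrate; 0% = DMSO and -100% = full luciferase inhibition by PTC124 control; nearly all actives have a fitted effect of over 70% in size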)
Summary of the method: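 Counter-screen for direct inhibition of the luciferase enzyme by approved-drug library compounds, run at 10 nM enzyme in 50 mM Tris acetate (final). Luminescence was read within 5 min of enzyme-buffer addition and normalized to PTC124 versus DMSO (0%).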

[17] = qHTS assay for small molecule agonists of the antioxidant response element (ARE) signaling pathway (AID 651741; active means well fitted activation curve with a large enough effect in the signal ratio; the % refers to the signal ratio; further: % of control where 0% means no effect)
Summary of the method: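 Beta-lactamase reporter expression driven by the antioxidant response element in HepG2 cells was detected by fluorescence with LiveBLAzer B/G FRET substrate (2 h, room temperature) following 16 h compound treatment at 37 C.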

[18] = target: Nuclear receptor subfamily 1 group I member 3 (Homo sapiens) (UniProt Q14994); assay: Primary qHTS for antagonist of constitutive androstane receptor (CAR) against the NCATS DSHEA and TCM libraries (AID 1794836; active means well fitted curve in the direction sought with a large enough effect; an effect the other way counts as inactive or inconclusive)
Summary of the method: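 HepG2 cells stably carrying hCAR and a CYP2B6 luciferase reporter (2,500 cells/well) attached for 5 h, then received compounds with 48 uM CITCO for 24 h at 37C. ONE-Glo luminescence read antagonism; CellTiter-Fluor (405/540 nm) gave viability.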

[19] = target: Bile acid receptor (Homo sapiens) (UniProt Q96RI1); assay: qHTS assay for small molecule agonists of farnesoid X receptor signaling (AID 588527); details: HEK293T FXR-UAS-bla, beta-lactamase ratio, 16 h; stronger effect = higher value;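 further: 0% = vehicle basal and 100% = reference agonist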
Summary of the method: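 FXR-UAS-bla HEK293T, 10% dialyzed FBS; cpds up to 92 uM titration, 16 h 37 C; CCF4 dye 2 h RT; fluorescence. Normalized to chenodeoxycholic acid 100 uM (100%) and DMSO (0%); Hill fit gives EC50, efficacy.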

[20] = target: Alpha-galactosidase (Coffea arabica) (UniProt Q42656); assay: Counterscreen for Glucocerebrosidase Inhibitors: qHTS Assay for Coffee Bean alpha-Galactosidase at pH 4.5 (AID 957; active means well fitted curve in the direction sought with a large enough effect; an effect the other way counts as inactive or inconclusive;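 further: plate controls were enzyme alone for no effect and no enzyme for full effect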)
Summary of the method: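 Quantitative HTS of compounds (0.7 nM to 77 uM) against coffee bean alpha-galactosidase at pH 4.5, measuring 4-methylumbelliferone fluorescence released from 80 uM substrate.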

[21] = target: Alpha-galactosidase (Coffea arabica) (UniProt Q42656); assay: Counterscreen for Glucocerebrosidase Inhibitors: qHTS Assay for Coffee Bean alpha-Galactosidase at pH 5.9 (AID 998; active means well fitted curve in the direction sought with a large enough effect; an effect the other way counts as inactive or inconclusive;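 further: plate controls were uninhibited enzyme for no effect and no-enzyme basal signal for full effect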)
Summary of the method: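 In 50 mM citric acid pH 5.9 with 0.005% Tween-20, coffee bean enzyme hydrolyses 80 uM 4-MU alpha-D-galactopyranoside over 20 min at RT. Activity is normalized to controls; AC50 comes from Hill-modelled concentration-response data.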

[22] = Validation screen for inhibitors of Lassa infection (AID 463096); further: on the % scale 0 is the no-effect control and ±100 the full control effect

Sequence of Glutathione peroxidase 1 (Homo sapiens) (P07203 whole entry, looked up): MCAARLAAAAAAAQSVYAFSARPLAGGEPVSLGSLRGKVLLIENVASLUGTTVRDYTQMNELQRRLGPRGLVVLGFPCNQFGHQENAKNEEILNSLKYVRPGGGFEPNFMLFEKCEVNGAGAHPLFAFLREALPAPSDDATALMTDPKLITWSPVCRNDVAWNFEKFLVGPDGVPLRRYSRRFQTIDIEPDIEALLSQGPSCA
Sequence of Glucocorticoid receptor (Homo sapiens) (P04150 whole entry, looked up): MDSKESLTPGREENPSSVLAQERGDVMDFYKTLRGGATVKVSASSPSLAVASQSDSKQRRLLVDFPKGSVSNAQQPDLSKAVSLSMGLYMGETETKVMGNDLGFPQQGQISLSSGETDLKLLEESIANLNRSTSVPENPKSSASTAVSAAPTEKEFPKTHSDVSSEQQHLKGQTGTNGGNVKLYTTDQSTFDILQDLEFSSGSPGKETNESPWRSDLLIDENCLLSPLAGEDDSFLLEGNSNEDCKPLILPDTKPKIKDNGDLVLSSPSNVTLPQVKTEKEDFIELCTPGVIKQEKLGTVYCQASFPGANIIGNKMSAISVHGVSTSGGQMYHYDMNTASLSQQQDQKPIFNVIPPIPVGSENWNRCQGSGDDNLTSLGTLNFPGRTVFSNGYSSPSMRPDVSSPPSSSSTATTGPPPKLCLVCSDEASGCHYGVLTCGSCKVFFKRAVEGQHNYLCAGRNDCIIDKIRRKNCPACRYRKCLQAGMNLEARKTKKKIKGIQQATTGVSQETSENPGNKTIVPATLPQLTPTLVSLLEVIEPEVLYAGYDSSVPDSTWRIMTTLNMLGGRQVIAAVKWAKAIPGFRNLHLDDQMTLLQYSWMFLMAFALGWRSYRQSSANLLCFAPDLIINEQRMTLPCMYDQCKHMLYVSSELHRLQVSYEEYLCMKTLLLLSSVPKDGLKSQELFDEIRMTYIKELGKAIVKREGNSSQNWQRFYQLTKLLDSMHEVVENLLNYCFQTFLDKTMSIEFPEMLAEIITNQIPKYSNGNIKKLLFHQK
Sequence of Phospholipid hydroperoxide glutathione peroxidase GPX4 (Homo sapiens) (P36969 whole entry, looked up): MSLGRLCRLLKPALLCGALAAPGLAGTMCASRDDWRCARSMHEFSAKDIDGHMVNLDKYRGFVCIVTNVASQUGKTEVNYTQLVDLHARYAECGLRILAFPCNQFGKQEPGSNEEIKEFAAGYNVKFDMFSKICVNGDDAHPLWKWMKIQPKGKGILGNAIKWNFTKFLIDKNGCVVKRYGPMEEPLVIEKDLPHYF
Sequence of Vitamin D3 receptor (Homo sapiens) (P11473 whole entry, looked up): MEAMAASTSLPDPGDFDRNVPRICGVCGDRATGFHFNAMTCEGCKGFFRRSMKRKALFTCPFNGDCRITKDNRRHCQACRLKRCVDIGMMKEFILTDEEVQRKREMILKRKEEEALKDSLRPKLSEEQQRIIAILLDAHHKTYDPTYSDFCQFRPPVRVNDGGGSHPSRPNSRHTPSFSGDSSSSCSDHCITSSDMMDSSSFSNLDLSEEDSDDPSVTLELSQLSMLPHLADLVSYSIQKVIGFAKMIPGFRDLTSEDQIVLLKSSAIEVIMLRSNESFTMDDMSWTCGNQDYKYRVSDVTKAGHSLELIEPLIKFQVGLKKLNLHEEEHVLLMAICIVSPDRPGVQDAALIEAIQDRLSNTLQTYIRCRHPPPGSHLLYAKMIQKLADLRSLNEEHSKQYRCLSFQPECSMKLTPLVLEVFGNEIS
Sequence of Peroxisome proliferator-activated receptor delta (Homo sapiens) (Q03181 whole entry, looked up): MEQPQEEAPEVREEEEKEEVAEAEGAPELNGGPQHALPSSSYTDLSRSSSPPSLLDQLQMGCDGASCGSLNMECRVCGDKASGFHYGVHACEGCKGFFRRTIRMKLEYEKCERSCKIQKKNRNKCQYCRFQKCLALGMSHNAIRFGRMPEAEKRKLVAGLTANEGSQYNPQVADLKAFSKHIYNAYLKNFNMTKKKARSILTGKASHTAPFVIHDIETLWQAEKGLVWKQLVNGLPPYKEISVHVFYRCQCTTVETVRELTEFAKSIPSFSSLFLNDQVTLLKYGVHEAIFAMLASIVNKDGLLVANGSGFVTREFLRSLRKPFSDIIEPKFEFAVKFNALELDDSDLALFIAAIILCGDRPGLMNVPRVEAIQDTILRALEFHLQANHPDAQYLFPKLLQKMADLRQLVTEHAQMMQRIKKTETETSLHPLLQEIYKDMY
Sequence of Thyroid hormone receptor beta (Homo sapiens) (P10828 whole entry, looked up): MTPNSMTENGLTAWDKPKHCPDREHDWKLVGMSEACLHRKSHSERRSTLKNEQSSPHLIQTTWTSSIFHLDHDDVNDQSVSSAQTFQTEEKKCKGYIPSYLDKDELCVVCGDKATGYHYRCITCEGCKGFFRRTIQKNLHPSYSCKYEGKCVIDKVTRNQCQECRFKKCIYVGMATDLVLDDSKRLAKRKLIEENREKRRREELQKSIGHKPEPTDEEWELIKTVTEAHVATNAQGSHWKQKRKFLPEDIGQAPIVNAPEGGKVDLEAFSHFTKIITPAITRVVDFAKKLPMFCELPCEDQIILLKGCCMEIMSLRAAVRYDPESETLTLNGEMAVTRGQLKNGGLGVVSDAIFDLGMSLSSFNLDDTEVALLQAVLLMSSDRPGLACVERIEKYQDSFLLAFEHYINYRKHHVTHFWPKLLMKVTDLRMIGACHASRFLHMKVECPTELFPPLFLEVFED
Sequence of Alpha-galactosidase (Coffea arabica) (Q42656 whole entry, looked up): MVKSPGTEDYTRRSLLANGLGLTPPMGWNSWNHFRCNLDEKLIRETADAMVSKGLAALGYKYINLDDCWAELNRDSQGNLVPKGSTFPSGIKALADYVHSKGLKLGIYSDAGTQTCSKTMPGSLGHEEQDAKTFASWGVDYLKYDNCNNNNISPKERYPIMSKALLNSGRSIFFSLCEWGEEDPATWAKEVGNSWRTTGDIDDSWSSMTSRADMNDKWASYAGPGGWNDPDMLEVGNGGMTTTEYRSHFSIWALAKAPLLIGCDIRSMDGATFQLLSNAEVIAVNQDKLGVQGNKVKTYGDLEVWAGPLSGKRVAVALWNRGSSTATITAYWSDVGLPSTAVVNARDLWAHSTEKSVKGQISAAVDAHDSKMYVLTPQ
Sequence of Retinoic acid receptor RXR-alpha (Homo sapiens) (P19793 whole entry, looked up): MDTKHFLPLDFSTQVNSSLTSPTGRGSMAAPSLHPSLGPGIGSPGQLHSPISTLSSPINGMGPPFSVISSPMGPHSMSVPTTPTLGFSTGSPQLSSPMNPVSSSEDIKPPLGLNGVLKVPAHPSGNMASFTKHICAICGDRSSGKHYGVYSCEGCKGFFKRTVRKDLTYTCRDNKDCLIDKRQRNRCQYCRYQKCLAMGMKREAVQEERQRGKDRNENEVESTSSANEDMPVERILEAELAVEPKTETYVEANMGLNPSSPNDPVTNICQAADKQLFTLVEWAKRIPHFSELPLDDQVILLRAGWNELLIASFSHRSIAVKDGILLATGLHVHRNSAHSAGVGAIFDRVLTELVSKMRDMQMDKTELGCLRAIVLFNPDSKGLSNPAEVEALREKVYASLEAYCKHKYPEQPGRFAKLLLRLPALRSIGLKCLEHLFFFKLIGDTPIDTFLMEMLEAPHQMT
Sequence of Nuclear receptor subfamily 1 group I member 3 (Homo sapiens) (Q14994 whole entry, looked up): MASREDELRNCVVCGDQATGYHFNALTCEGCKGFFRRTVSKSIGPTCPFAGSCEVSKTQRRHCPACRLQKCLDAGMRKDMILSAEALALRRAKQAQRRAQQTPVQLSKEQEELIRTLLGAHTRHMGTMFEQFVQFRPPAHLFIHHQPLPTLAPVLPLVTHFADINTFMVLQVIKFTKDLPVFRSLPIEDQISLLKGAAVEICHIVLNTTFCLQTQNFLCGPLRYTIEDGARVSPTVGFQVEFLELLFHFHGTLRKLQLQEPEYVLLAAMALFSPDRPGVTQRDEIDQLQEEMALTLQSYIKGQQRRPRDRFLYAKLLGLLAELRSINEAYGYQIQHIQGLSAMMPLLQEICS
Sequence of Luciferin 4-monooxygenase (Photinus pyralis) (P08659 whole entry, looked up): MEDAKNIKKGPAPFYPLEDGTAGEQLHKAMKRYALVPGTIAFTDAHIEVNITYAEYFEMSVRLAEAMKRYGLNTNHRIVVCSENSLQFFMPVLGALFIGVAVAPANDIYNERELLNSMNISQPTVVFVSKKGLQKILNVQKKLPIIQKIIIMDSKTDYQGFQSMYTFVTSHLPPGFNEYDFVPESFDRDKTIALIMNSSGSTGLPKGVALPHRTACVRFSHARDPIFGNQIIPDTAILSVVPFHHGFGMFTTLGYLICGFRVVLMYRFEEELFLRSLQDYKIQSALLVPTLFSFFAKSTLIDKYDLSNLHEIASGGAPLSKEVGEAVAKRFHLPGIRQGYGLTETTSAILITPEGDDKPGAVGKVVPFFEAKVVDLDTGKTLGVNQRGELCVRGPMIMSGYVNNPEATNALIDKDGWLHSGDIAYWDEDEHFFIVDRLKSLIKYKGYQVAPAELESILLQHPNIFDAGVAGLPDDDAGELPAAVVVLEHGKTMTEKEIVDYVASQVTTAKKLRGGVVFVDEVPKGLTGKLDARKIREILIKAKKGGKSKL
Sequence of Bile acid receptor (Homo sapiens) (Q96RI1 whole entry, looked up): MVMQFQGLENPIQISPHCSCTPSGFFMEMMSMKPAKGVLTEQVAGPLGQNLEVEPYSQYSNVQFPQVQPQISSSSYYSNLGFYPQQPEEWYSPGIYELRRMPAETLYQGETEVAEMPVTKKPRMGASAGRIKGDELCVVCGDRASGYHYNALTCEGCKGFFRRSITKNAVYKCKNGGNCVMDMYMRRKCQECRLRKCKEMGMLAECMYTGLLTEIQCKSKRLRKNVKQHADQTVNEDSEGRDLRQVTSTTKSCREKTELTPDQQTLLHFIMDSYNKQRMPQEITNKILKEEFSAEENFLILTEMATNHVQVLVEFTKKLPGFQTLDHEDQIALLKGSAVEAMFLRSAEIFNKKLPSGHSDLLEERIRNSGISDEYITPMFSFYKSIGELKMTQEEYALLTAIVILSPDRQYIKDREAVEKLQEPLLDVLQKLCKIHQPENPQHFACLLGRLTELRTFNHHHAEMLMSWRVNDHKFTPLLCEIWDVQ

C=C[C@H]1CN2CC[C@H]1C[C@H]2[C@H](O)c1ccnc2ccccc12
inactive: Potency [1] | Potency [2] | Potency [3] | Potency [4] | Potency [5] | Potency [6] | Potency [7]

COC(=O)c1ccccc1O
inactive: outcome [8] | Potency [1] | Potency [2] | Potency [3] | Potency [4] | Potency [5]
3.44%: activity change, negative = inhibition [9]

C[N+]1([O-])[C@H]2CC(OC(=O)C(CO)c3ccccc3)C[C@H]1[C@H]1O[C@H]12 (stereo partly drawn)
inactive: Potency [1] | Potency [2] | Potency [3] | Potency [4] | Potency [5] | Potency [6] | Potency [7]

CC(C)=CCCC(C)=CCCC(C)=CCCC=C(C)CCC=C(C)CCC=C(C)C
-5.81%: activity change, negative = inhibition [9]
inactive: Potency [1] | Potency [2] | Potency [3] | Potency [4] | Potency [5] | Potency [10]

CC1(C)C(C=C(Cl)Cl)C1C(=O)OCc1cccc(Oc2ccccc2)c1 (stereo not drawn)
inactive: activation [11] 2.68% and -0.215% and 2.06% | outcome [8] | outcome [12] | Potency [14] | outcome [15] | Potency [16] | Potency [17] | Potency [1] | Potency [2] | Potency [3] | Potency [4] | Potency [5]
-7.32% and -8.4%: max response [13]

CC[C@H]1C2C[C@H]3[C@@H]4N(C)c5ccccc5[C@@]45C[C@H](C2[C@H]5O)N3[C@@H]1O (stereo partly drawn)
inactive: Potency [1] | Potency [2] | Potency [3] | Potency [4] | Potency [5] | Potency [6] | Potency [7]

Fc1cccc(Br)c1NC1=NCCN1
inactive: Potency [1] | Potency [2] | Potency [3] | Potency [4] | Potency [5] | Potency [6] | Potency [7]

CC(C)=CCC/C(C)=C/C=C/C(C)=C/C=C/C(C)=C/C=C/C=C(C)/C=C/C=C(C)/C=C/C=C(\C)CCC=C(C)C
inactive: Potency [1] | Potency [2] | Potency [3] | Potency [4] | Potency [5] | Potency [18] | Potency [10]

CCCCC/C=C\C/C=C\C/C=C\CCCCC(=O)O
-13.4% [at 114 µM]: activity change, negative = inhibition [9]
inactive: Potency [1] | Potency [2] | Potency [3] | Potency [4] | Potency [5] | activity change, negative = inhibition [10] 5.04% [at 3.26 µM]

CC(=O)[C@@]1(O)CC[C@H]2[C@@H]3CCC4=CC(=O)CC[C@@H]4[C@H]3CC[C@@]21C
inactive: Potency [1] | Potency [2] | Potency [3] | Potency [4] | Potency [5] | Potency [6] | Potency [7]
-22.5%: activity change, negative = inhibition [9]

Cc1ccc(S(=O)(=O)O)cc1C
-10.6%: activity change, negative = inhibition [9]
inactive: outcome [8] | Potency [1] | Potency [2] | Potency [3] | Potency [4] | Potency [5]

CC1(C)C2CCC1(C)C(O)C2 (stereo not drawn)
inactive: Potency [1] | Potency [2] | Potency [3] | Potency [4] | Potency [5] | Potency [10]

C[C@H]1[C@H](O)[C@@H](C)/C=C/C=C/CC/C=C/C=C/C=C/C=C/C(OC2O[C@H](C)[C@@H](O)[C@H](N)[C@@H]2O)CC2O[C@](O)(CC(O)C(O)CCC(O)CC(O)CC(O)CC(=O)O[C@H]1C)CC(O)C2C(=O)O (stereo partly drawn)
inactive: Potency [1] | Potency [2] | Potency [3] | Potency [4] | Potency [5] | Potency [6]
-22.7%: activity change, negative = inhibition [9]

C=CCCCCCCCCC(=O)O[C@H]1CC[C@H]2[C@@H]3CCC4=CC(=O)C=C[C@]4(C)[C@H]3CC[C@]12C
inactive: Potency [1] | Potency [2] | Potency [3] | Potency [4] | Potency [5] | Potency [6] | Potency [7]

OC[C@H]1O[C@@](CO)(O[C@H]2O[C@H](CO)[C@@H](O)[C@H](O)[C@H]2O)[C@@H](O)[C@@H]1O
inactive: activation [19] -1.48% | outcome [8] | Potency [1] | Potency [2] | Potency [3] | Potency [4] | Potency [5]

C[Si](C)(C)O[Si](C)(C)O[Si](C)(C)C
-16.4% [at 114 µM]: activity change, negative = inhibition [9]
inactive: outcome [8] | Potency [1] | Potency [2] | Potency [3] | Potency [4] | Potency [5]

C[C@@](Cc1ccc(O)c(O)c1)(NN)C(=O)O
inactive: outcome [20] | outcome [21] | Potency [22] | Potency [1] | Potency [2] | Potency [3] | Potency [4] | Potency [5] | Potency [9]

CC1=C(/C=C/C(C)=C/C=C/C(C)=C/CO)C(C)(C)CCC1
-23.2%: activity change, negative = inhibition [9]
inactive: outcome [8] | Potency [1] | Potency [2] | Potency [3] | Potency [4] | Potency [5] | Potency [10]

CC(=O)OC1CC2CCC1(C)C2(C)C (stereo not drawn)
inactive: Potency [1] | Potency [2] | Potency [3] | Potency [4] | Potency [5] | Potency [18] | Potency [10]
-37.9%: activity change, negative = inhibition [9]

CC1=CCC(C(C)(C)O)CC1 (stereo not drawn)
inactive: outcome [8] | Potency [1] | Potency [2] | Potency [3] | Potency [4] | Potency [5] | Potency [10]

CCC[C@@H]1CC(=O)N([C@@H](CC)C(N)=O)C1
inactive: Potency [1] | Potency [2] | Potency [3] | Potency [4] | Potency [5] | Potency [6] | Potency [7]
-22.5%: activity change, negative = inhibition [9]
